Test results as given in PubChem BioAssay.
Active and inactive are the calls of the source. Unless noted, how the calls were made is not given here.

Legend:
[1] = anti-His antibody binders, primary screen, artefact control for SMM control protein annotation, biochemical, small-molecule microarray, 635 nm fluorescence (AID 1128); conditions: anti-His Alexa647 antibody binding, higher = more signal;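 further: score merges feature fluorescence with signal-to-noise for each printed compound spot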
[2] = system: Human papillomavirus type 1a E7 protein (residues 1-88); experiment: HPV1a E7 small-molecule binders, primary screen, biochemical, small-molecule microarray, residues 1-88, 635 nm (AID 1129); conditions: small-molecule microarray binding, fluorescence 635 nm; higher = more signal
[3] = target: Focal adhesion kinase 1 (Homo sapiens) (UniProt Q05397); experiment: small-molecule microarray binders of FAK, primary screen, biochemical, 635/667 nm fluorescence, BSA, DTT (AID 1130); conditions: PTK2 binding, 635 nm fluorescence, higher = more signal;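 further: composite of spot emission at 667 nm and signal to noise over triplicate slides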
Sequence of Focal adhesion kinase 1 (Homo sapiens) (Q05397 whole entry, looked up): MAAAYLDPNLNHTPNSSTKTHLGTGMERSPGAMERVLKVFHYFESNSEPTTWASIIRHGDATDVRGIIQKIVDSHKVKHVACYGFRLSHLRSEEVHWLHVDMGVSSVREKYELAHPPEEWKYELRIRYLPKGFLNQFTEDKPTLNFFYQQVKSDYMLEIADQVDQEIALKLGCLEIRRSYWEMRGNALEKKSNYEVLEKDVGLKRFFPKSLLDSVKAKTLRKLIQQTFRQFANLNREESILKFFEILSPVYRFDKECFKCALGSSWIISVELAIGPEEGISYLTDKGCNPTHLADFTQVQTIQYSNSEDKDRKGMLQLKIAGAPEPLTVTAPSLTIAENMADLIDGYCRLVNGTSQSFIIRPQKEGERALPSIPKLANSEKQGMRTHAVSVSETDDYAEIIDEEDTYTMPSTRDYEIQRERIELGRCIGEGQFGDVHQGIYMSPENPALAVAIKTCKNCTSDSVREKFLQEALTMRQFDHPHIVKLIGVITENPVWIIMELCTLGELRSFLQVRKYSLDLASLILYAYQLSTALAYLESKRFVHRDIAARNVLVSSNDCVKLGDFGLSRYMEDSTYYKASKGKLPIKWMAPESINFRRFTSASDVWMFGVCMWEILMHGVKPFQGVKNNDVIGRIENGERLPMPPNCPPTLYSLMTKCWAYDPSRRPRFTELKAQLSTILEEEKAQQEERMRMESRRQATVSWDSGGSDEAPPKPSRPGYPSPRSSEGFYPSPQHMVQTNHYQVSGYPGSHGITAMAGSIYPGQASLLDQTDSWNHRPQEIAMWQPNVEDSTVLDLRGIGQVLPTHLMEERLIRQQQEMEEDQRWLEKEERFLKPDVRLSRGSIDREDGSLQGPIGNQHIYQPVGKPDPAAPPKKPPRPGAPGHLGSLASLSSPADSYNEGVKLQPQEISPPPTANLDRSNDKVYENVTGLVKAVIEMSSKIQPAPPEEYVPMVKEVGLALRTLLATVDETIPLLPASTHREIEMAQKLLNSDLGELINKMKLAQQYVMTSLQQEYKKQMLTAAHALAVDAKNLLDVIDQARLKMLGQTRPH

[4] = system: Fibrinogen (Alexa647-labelled); experiment: fibrinogen binders on compound microarrays, profiling panel, artefact control for SMM control-protein annotation, biochemical, small-molecule microarray, 635/667 nm fluorescence (AID 1131); conditions: fibrinogen-A647 binding fluorescence, higher = more signal;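 further: z-score merges 667 nm fluorescence with per-spot signal-to-noise over triplicate slides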
[5] = target: Follistatin (Homo sapiens) (UniProt P19883); experiment: follistatin binders on small-molecule microarrays, primary screen, biochemical, small-molecule microarray, 635/667 nm fluorescence (AID 1132); conditions: FST binding, 635 nm fluorescence, higher = more signal
Sequence of Follistatin (Homo sapiens) (P19883 whole entry, looked up): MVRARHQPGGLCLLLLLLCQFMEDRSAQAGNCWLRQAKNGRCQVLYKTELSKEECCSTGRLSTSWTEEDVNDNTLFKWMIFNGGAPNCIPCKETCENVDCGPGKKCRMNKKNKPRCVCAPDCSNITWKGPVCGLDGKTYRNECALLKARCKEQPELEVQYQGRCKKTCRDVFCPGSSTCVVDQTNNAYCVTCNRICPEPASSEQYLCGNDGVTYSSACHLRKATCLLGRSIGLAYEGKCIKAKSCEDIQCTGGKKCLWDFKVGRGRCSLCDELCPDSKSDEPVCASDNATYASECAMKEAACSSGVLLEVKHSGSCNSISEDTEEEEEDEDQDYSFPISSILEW

[6] = target: Fibroblast growth factor 2 (Homo sapiens) (UniProt P09038); experiment: FGF2 binders on small-molecule microarrays, primary screen, biochemical, small-molecule microarray, 635/667 nm fluorescence (AID 1133); conditions: small-molecule microarray binding, FGF2, fluorescence 635/667; higher = more signal
Sequence of Fibroblast growth factor 2 (Homo sapiens) (P09038 whole entry, looked up): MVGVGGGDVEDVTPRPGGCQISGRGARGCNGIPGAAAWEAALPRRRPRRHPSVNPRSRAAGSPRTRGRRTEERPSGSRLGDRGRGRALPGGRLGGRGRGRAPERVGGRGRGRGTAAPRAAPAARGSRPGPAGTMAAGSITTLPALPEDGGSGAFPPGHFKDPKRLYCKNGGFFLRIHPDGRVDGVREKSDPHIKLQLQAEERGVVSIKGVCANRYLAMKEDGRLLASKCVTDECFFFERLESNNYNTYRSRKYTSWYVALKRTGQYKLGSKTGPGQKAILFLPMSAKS

[7] = mitochondrial membrane potential change in A549 cells, profiling panel, cell-based, JC-1 fluorescence, basal, 24 h, 100 nL (AID 1138); conditions: higher = more signal;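 further: A549 lung adenocarcinoma cells under basal conditions with no added stimulus; test concentration not given here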
Lefty1 = Lefty1 binders on small-molecule microarrays, primary screen, biochemical, small-molecule microarray, 635/667 nm fluorescence (AID 1139); conditions: small-molecule microarray binding, fluorescence 635/667; higher = more signal
[8] = system: wheat germ agglutinin (Triticum aestivum), Alexa647-labelled; experiment: wheat germ agglutinin binders on compound microarrays, profiling panel, artefact control for SMM control-protein annotation, biochemical, small-molecule microarray, 635/667 nm fluorescence (AID 1140); conditions: WGA-A647 binding, 635 nm fluorescence, higher = more signal;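 further: score merges 667 nm feature emission with signal to noise over triplicate slides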
[9] = target: Luciferin 4-monooxygenase (Photinus pyralis) (UniProt P08659); experiment: firefly luciferase enzyme inhibitors, primary screen, biochemical, luminescence, purified enzyme, 2006 set (AID 1141); conditions: SteadyGlo luminescence, 30 min, higher = more signal, called active from +8 up or from −8 down;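 further: cell-free assay with purified firefly luciferase at 100 ng per well in PBS; test concentration not given here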
Sequence of Luciferin 4-monooxygenase (Photinus pyralis) (P08659 whole entry, looked up): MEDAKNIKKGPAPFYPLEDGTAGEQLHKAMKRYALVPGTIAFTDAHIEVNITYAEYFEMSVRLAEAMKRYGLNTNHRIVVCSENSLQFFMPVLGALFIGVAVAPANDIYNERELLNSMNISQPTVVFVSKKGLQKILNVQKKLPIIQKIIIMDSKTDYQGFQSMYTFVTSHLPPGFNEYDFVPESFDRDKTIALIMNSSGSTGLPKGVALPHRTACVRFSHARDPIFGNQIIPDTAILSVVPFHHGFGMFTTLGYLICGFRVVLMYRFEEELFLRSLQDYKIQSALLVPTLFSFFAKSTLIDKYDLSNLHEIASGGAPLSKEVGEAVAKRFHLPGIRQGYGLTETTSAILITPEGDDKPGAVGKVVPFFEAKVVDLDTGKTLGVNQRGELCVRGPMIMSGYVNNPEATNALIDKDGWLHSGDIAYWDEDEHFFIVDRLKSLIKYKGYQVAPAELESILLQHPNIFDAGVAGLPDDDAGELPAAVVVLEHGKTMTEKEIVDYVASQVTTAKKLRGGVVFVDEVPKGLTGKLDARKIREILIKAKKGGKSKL

[10] = system: Wnt5a (protein binding on small-molecule microarray); experiment: Wnt5a binders on small-molecule microarray, primary screen, biophysical, 635/667 nm fluorescence (AID 1142); conditions: 635 nm fluorescence, higher = more signal;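 further: fluorescence read at 667 nm with signal to noise per printed feature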
[11] = cell viability in Huh7 cells, primary screen, cytotoxicity control for HCV replication inhibitor project, CellTiter-Glo luminescence, basal, 48 h (AID 1143); conditions: Huh7 HCV replicon, higher = more signal, called active from +8 up or from −8 down;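 further: Huh7 hepatoma cells carrying a hepatitis C replication reporter with no stimulus; test concentration not given here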
[12] = P. aeruginosa biofilm formation inhibitors, primary screen, PAO1 strain, BacTiter-Glo luminescence, LB-PBS (AID 1144); conditions: 12 h, higher = more signal
[13] = CREB reporter modulators without forskolin, primary screen, cell-based, PC12, CRE-LacZ reporter, unstimulated (AID 1145); conditions: no forskolin, luminescence, 4.5 h, higher = more signal, called active from +8 up or from −8 down
[14] = CREB reporter modulators under forskolin, primary screen, cell-based, PC12, CRE-LacZ reporter, forskolin-stimulated (AID 1146); conditions: luminescence, 4.5 h, higher = more signal, called active from +8 up or from −8 down;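 further: PC12 cells with 6xCRE LacZ reporter stimulated by forskolin 10 µM; beta-galactosidase reporter signal reflecting CREB driven transcription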
[15] = target: Streptavidin (Streptomyces avidinii) (UniProt P22629); experiment: streptavidin binders on small-molecule microarray, primary screen, artefact control for SMM compound annotation, biophysical, 635/667 nm fluorescence (AID 1147); conditions: streptavidin binding, higher = more signal;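 further: signal reflects streptavidin binding to arrayed compounds as a control protein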
Sequence of Streptavidin (Streptomyces avidinii) (P22629 whole entry, looked up): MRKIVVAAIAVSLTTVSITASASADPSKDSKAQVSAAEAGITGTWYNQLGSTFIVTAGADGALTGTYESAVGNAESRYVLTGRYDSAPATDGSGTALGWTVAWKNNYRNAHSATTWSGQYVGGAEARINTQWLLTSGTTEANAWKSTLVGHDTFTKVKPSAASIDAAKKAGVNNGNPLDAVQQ

[16] = small-molecule binders of probe aInhba, primary screen, biochemical, small-molecule microarray, 635/667 nm fluorescence (AID 1148); conditions: higher = more signal;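 further: score merges 667nm spot fluorescence with signal-to-noise for antibody binding to printed compounds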
Torsin-1A (Homo sapiens) [17] = target: Torsin-1A (Homo sapiens) (UniProt O14656); experiment: torsin A binders from cell lysate, primary screen, small-molecule microarray, wild-type, 635/667 nm (AID 1149); conditions: COS7 hTOR1A-WT lysate, 635 nm fluorescence, higher = more signal
Sequence of Torsin-1A (Homo sapiens) (O14656 whole entry, looked up): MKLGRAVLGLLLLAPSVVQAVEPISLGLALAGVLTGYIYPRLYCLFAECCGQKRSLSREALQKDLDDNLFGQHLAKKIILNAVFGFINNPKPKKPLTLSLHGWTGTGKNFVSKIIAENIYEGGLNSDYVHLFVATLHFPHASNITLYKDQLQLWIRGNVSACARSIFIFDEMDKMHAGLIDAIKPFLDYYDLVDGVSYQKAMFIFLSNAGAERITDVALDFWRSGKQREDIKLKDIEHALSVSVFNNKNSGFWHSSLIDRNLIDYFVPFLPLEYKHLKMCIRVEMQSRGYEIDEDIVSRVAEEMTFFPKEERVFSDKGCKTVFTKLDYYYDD

Torsin-1A (Homo sapiens) [18] = target: Torsin-1A (Homo sapiens) (UniProt O14656); experiment: small-molecule binders of mutant TOR1A in lysate, primary screen, cell lysate, small-molecule microarray, COS7 lysate, 635/667 nm fluorescence (AID 1150); conditions: COS7 hTOR1A mutant lysate, 635 nm fluorescence, higher = more signal;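 further: score pools 667 nm emission and signal to noise measuring lysate protein binding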
[19] = system: Sonic hedgehog protein (Shh); experiment: small-molecule binders of Shh protein, primary screen, biochemical, small-molecule microarray, 635/667 nm fluorescence (AID 1151); conditions: small-molecule microarray binding, 635 nm fluorescence; higher = more signal;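 further: Shh protein binding to compounds spotted on small-molecule microarray slides; score combines spot fluorescence intensity with signal-to-noise across triplicate slides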

C=CCC(OC(C)=O)[C@@H]1[C@@H](N(Cc2ccc(-c3cccc(C(F)(F)F)c3)o2)C(=O)c2cccc3ccccc23)c2cc(OCCCO)ccc2N1C(=O)c1ccc2ccccc2c1 (stereo not given in full)
composite z-score [1]: 0.272
composite z-score [2]: -0.582
composite z-score [3]: -0.118
composite z-score [4]: -0.425
composite z-score [5]: 0.839
composite z-score [6]: 0.101
z-score [7]: -0.251
composite z-score (Lefty1): 0.429
composite z-score [8]: 0.0578
z-score [9]: 1.05 (inactive)
composite z-score [10]: -0.12
z-score [11]: -1.6 (inactive)
z-score [12]: -0.924 (inactive)
z-score [13]: -0.71 (inactive)
z-score [14]: 0.942 (inactive)
composite z-score [15]: -0.332
composite z-score [16]: -0.118
composite z-score (Torsin-1A (Homo sapiens) [17]): -0.0205
composite z-score (Torsin-1A (Homo sapiens) [18]): -0.0418
composite z-score [19]: 1.23

COc1ccc([Si](C)(C)[C@H]2[C@H](CCn3cc([C@H](O)c4ccccc4)nn3)O[C@@]3(C(=O)N(c4ccccc4)c4ccccc43)[C@@H]2C)cc1
composite z-score [1]: 0.448
composite z-score [2]: -0.431
composite z-score [3]: -0.4
composite z-score [4]: -0.651
composite z-score [5]: 1.24
composite z-score [6]: 0.195
z-score [7]: 0.903
composite z-score (Lefty1): 1.51
composite z-score [8]: 0.428
z-score [9]: 0.687 (inactive)
composite z-score [10]: 0.04
z-score [11]: -4.47 (inactive)
z-score [12]: 0.674 (inactive)
z-score [13]: 0.236 (inactive)
z-score [14]: 0.115 (inactive)
composite z-score [15]: -0.265
composite z-score [16]: -0.0087
composite z-score (Torsin-1A (Homo sapiens) [17]): 0.96
composite z-score (Torsin-1A (Homo sapiens) [18]): -0.242
composite z-score [19]: 1.97

CC(C)C[C@H]1NC(=O)[C@@]23C(=O)N[C@@H](Cc4ccccc4)C2[C@H](C)[C@@]2(C)O[C@H]2C3/C=C/C/C=C\CNC(=O)[C@@H]2CCCN2C1=O (stereo not given in full)
composite z-score [1]: -0.17
composite z-score [2]: -0.0447
composite z-score [3]: -0.171
composite z-score [4]: 0.789
composite z-score [5]: 0.614
composite z-score [6]: 0.829
z-score [7]: -0.0387
composite z-score (Lefty1): 0.661
composite z-score [8]: 0.032
z-score [9]: -0.575 (inactive)
composite z-score [10]: 0.275
z-score [11]: -0.264 (inactive)
z-score [12]: 0.341 (inactive)
z-score [13]: 0.13 (inactive)
z-score [14]: 0.865 (inactive)
composite z-score [15]: -0.362
composite z-score [16]: -0.0471
composite z-score (Torsin-1A (Homo sapiens) [17]): -0.056
composite z-score (Torsin-1A (Homo sapiens) [18]): -0.0683
composite z-score [19]: 1.55

COCCOC(=O)N1C(=O)[C@@]2(c3cc(C#CCC(C(=O)OC)C(=O)OC)ccc31)[C@H](c1ccc(OCCO)cc1)N1[C@H](c3ccccc3)[C@H](c3ccccc3)OC(=O)[C@H]1[C@@H]2C(=O)N1CCCCCCC1
composite z-score [1]: 1
composite z-score [2]: 1.21
composite z-score [3]: 0.899
composite z-score [4]: 0.686
composite z-score [5]: 1.5
composite z-score [6]: 0.614
z-score [7]: -0.83
composite z-score (Lefty1): 0.958
composite z-score [8]: 1.37
z-score [9]: -1.62 (inactive)
composite z-score [10]: 0.803
z-score [11]: -1.67 (inactive)
z-score [12]: -0.147 (inactive)
z-score [13]: -0.467 (inactive)
z-score [14]: -0.553 (inactive)
composite z-score [15]: 2.53
composite z-score [16]: 1.91
composite z-score (Torsin-1A (Homo sapiens) [17]): 2.42
composite z-score (Torsin-1A (Homo sapiens) [18]): 1.98
composite z-score [19]: 1.58

COC(=O)[C@@]1(Cc2ccc(F)cc2)[C@H]2c3cc(C(=O)N(C)C)n(CCO)c3C[C@H]2CN1C(=O)c1ccccc1
composite z-score [1]: 2.78
composite z-score [2]: 0.889
composite z-score [3]: 0.991
composite z-score [4]: 0.797
composite z-score [5]: -0.409
composite z-score [6]: -0.566
z-score [7]: -0.0423
composite z-score (Lefty1): -0.483
composite z-score [8]: 0.718
z-score [9]: -0.683 (inactive)
composite z-score [10]: -0.0929
z-score [11]: -0.494 (inactive)
z-score [12]: -0.0693 (inactive)
z-score [13]: 0.773 (inactive)
z-score [14]: 0.0355 (inactive)
composite z-score [15]: -0.208
composite z-score [16]: 0.0464
composite z-score (Torsin-1A (Homo sapiens) [17]): 0.149
composite z-score (Torsin-1A (Homo sapiens) [18]): 0.297
composite z-score [19]: -0.653

COCCOC(=O)N1C(=O)[C@@]2(c3ccccc31)[C@H](C(N)=O)[C@H]1C(=O)O[C@H](c3ccccc3)[C@H](c3ccccc3)N1[C@@H]2c1ccc(OCCO)cc1
composite z-score [1]: 0.918
composite z-score [2]: 1.24
composite z-score [3]: 0.451
composite z-score [4]: 0.927
composite z-score [5]: 1.11
composite z-score [6]: 0.807
z-score [7]: 0.101
composite z-score (Lefty1): 0.619
composite z-score [8]: 0.982
z-score [9]: 0.346 (inactive)
composite z-score [10]: 0.62
z-score [11]: -1.57 (inactive)
z-score [12]: -0.762 (inactive)
z-score [13]: -1.28 (inactive)
z-score [14]: -1.15 (inactive)
composite z-score [15]: 0.554
composite z-score [16]: 0.0155
composite z-score (Torsin-1A (Homo sapiens) [17]): 1.13
composite z-score (Torsin-1A (Homo sapiens) [18]): 1.14
composite z-score [19]: 1.9
